These results are taken from the supplement of paper PMC11865577.

Where a name gives a salt, the structure may show the parent alone.

The first assay has as its system SARS-CoV-2 low-rank motif (SARS-low). Put plainly: normalised indicator fluorescence (fraction of RNA + indicator signal without compound); higher = less displacement of indicator (weaker competition). The following applies: compound concentration: 5 uM; 30 min; indicator: TO-PRO-1 0.1 uM; RNA concentration: 0.1 uM. An outline of the steps: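 Compounds, each at about 5 uM final from 0.25 μL of 1 mM DMSO stock, were tested in 96-well plates for displacement of TO-PRO-1 or TO-PRO-3 from RNA in 20 mM phosphate pH 7.0, 20 mM NaCl, 80 mM KCl. Fluorescence was recorded after 30 min on an Infinite 200 PRO (excitation 485 or 620 nm). Reported values are averages of two independent experiments, calculated as indicator fluorescence minus the buffer-plus-indicator blank, divided by the RNA-plus-indicator signal without compound.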
For the compound `Nc1c(Br)cc(Br)cc1CN[C@H]1CC[C@H](O)CC1` [Ambroxol], the normalised indicator fluorescence amounted to 0.985.

Turning to `C[C@@H]1O[C@@H](O[C@H]2[C@H](Oc3cc(O)c4c(c3)O[C@H](c3ccc(O)cc3)CC4=O)O[C@H](CO)[C@@H](O)[C@@H]2O)[C@H](O)[C@H](O)[C@H]1O` [Naringin], the normalised indicator fluorescence is 1.14.

For the compound `Oc1cc(O)c2c(c1)O[C@H](c1ccc(O)c(O)c1)[C@@H](O)C2` [Cianidanol], the normalised indicator fluorescence amounted to 1.39.

`COC(=O)C1=CC[C@@]23CC[C@@H]([C@@](C)(/C=C/C=C(\C)C(=O)O)OC2=O)[C@@]3(OC(C)=O)CC1` [Pseudolaric Acid B]: the normalised indicator fluorescence came to 0.981.

Turning to `CC(=O)c1ccc(S(=O)(=O)NC(=O)NC2CCCCC2)cc1` [Acetohexamide], the normalised indicator fluorescence was determined as 0.998.

`O=c1cc(-c2ccc(O)c(-c3c(O)cc(O)c4c(=O)cc(-c5ccc(O)cc5)oc34)c2)oc2cc(O)cc(O)c12` [Amentoflavone]: the normalised indicator fluorescence was found to be 1.31.

Consider `CN(C)CCCN1c2ccccc2CCc2ccc(Cl)cc21` [Clomipramine hydrochloride], for which the normalised indicator fluorescence is 1.07.

For `CN(NC(=O)CC(=O)NN(C)C(=S)c1ccccc1)C(=S)c1ccccc1` [Elesclomol], the normalised indicator fluorescence amounted to 1.17.

As to `CC1(C)C=Cc2c(ccc3c2OC[C@@H](c2ccc(O)cc2O)C3)O1` [Glabridin], the normalised indicator fluorescence is 1.12.

Consider `COc1ccc([C@@H]2OC[C@H]3[C@@H]2CO[C@@H]3c2ccc(O[C@@H]3O[C@H](CO)[C@@H](O)[C@H](O)[C@H]3O)c(OC)c2)cc1OC` [Forsythin], for which the normalised indicator fluorescence was 1.1.

Turning to `Cc1c(F)cc(C(=O)NC2CC2)cc1-c1ccc(C(=O)NCC(C)(C)C)cn1` [Losmapimod], the normalised indicator fluorescence is 1.24.

Regarding `N#CC(c1ccnc(OCc2ccc(CN3CCOCC3)cc2)n1)c1nc2ccccc2s1` (stereo not given), the normalised indicator fluorescence was 1.59.

`Cc1cc(NC(=O)c2cccc(NC(=O)/C=C/CN(C)C)c2)ccc1Nc1nccc(-c2cccnc2)n1`: the normalised indicator fluorescence was 0.999.

`O=C(NC(Cc1cc(=O)[nH]c2ccccc12)C(=O)O)c1ccc(Cl)cc1` (stereo not given) [Rebamipide]: the normalised indicator fluorescence amounted to 1.3.

For the compound `CC1(C)OC(=O)C=C[C@]2(C)[C@H]3CC[C@@]4(C)[C@H](c5ccoc5)OC(=O)[C@H]5O[C@]54[C@]3(C)C(=O)C[C@@H]12` [Obacunone], the normalised indicator fluorescence was 1.14.

As for `O=c1cc(-c2ccc(O)cc2)oc2cc(O)cc(O)c12` [Apigenin], the normalised indicator fluorescence was 1.22.

`C[C@H]1[C@H](C)CC[C@]2(C(=O)O)CC[C@]3(C)C(=CC[C@@H]4[C@@]5(C)C[C@@H](O)[C@H](O)[C@@](C)(CO)[C@@H]5CC[C@]43C)[C@H]12` [Asiatic acid]: the normalised indicator fluorescence was determined as 1.08.

In the case of `N=C(NCCCCCCNC(=N)NC(=N)Nc1ccc(Cl)cc1)NC(=N)Nc1ccc(Cl)cc1` [Chlorhexidine], the normalised indicator fluorescence was 1.11.

For the compound `N=C(NCCCCCCNC(=N)NC(=N)Nc1ccc(Cl)cc1)NC(=N)Nc1ccc(Cl)cc1` [Chlorhexidine hydrochloride], the normalised indicator fluorescence was 1.01.

For `COC1=CC(=O)c2ccccc2C1=O` [2-Methoxynaphthoquinone], the normalised indicator fluorescence is 1.19.

Regarding `O=C1C[C@@H](c2ccc(O)cc2)Oc2cc(O)cc(O)c21` [Naringenin], the normalised indicator fluorescence was found to be 1.03.

`CC(=O)Oc1c(C)c(C)c2c(c1C)CCC(C)(CCC[C@H](C)CCC[C@H](C)CCCC(C)C)O2` (stereo not given in full) [Vitamin E Acetate]: the normalised indicator fluorescence was determined as 1.05.

Take `CC(C)(O)[C@@H]1CC[C@](C)([C@H]2[C@@H](O)C[C@@]3(C)[C@@H]4C[C@H](O)[C@H]5C(C)(C)[C@@H](O[C@@H]6OC[C@@H](O)[C@H](O)[C@H]6O[C@@H]6O[C@H](CO)[C@@H](O)[C@H](O)[C@H]6O)CC[C@@]56C[C@@]46CC[C@]23C)O1` [Astragaloside III]: the normalised indicator fluorescence came out at 1.03.

For `CC(C)c1cc(-c2n[nH]c(=O)n2-c2ccc3c(ccn3C)c2)c(O)cc1O` [Ganetespib], the normalised indicator fluorescence was 1.26.

As to `Cc1c(C)c2c(c(C)c1O)CC[C@@](C)(CCC[C@H](C)CCC[C@H](C)CCCC(C)C)O2` [Vitamin E], the normalised indicator fluorescence was determined as 1.07.

With `CN(C)C[C@@H]1CCn2cc(c3ccccc32)C2=C(C(=O)NC2=O)c2cn(c3ccccc23)CCO1` [Ruboxistaurin hydrochloride], the normalised indicator fluorescence was determined as 1.14.

In the case of `O=C(O)CCc1ccc(O)cc1O` [Hydroumbellic acid], the normalised indicator fluorescence turned out to be 1.15.

In the case of `CC1(C)CC(=O)c2c(C(F)(F)F)nn(-c3ccc(C(N)=O)c(N[C@H]4CC[C@H](O)CC4)c3)c2C1`, the normalised indicator fluorescence came to 1.02.

As for `O=c1c(O)c(-c2cc(O)c(O)c(O)c2)oc2cc(O)cc(O)c12` [Myricetin], the normalised indicator fluorescence turned out to be 0.808.

As for `CC(C)N(CCCCOCC(=O)NS(C)(=O)=O)c1cnc(-c2ccccc2)c(-c2ccccc2)n1` [Selexipag], the normalised indicator fluorescence stood at 1.21.

Turning to `NNC(=O)c1ccncc1` [Isoniazid], the normalised indicator fluorescence was found to be 1.12.

The same assay, now with this note: compound concentration: 5 uM; 30 min; indicator: TO-PRO-3 0.5 uM; RNA concentration: 0.5 uM.
Consider `Nc1c(Br)cc(Br)cc1CN[C@H]1CC[C@H](O)CC1` [Ambroxol], for which the normalised indicator fluorescence stood at 0.984.

For the compound `C[C@@H]1O[C@@H](O[C@H]2[C@H](Oc3cc(O)c4c(c3)O[C@H](c3ccc(O)cc3)CC4=O)O[C@H](CO)[C@@H](O)[C@@H]2O)[C@H](O)[C@H](O)[C@H]1O` [Naringin], the normalised indicator fluorescence was determined as 1.13.

Consider `Oc1cc(O)c2c(c1)O[C@H](c1ccc(O)c(O)c1)[C@@H](O)C2` [Cianidanol], for which the normalised indicator fluorescence turned out to be 1.17.

Consider `COC(=O)C1=CC[C@@]23CC[C@@H]([C@@](C)(/C=C/C=C(\C)C(=O)O)OC2=O)[C@@]3(OC(C)=O)CC1` [Pseudolaric Acid B], for which the normalised indicator fluorescence amounted to 1.27.

Turning to `C[C@@H]1O[C@@H](O[C@@H]2[C@@H](O)[C@H](OCCc3ccc(O)c(O)c3)O[C@H](CO)[C@H]2OC(=O)/C=C/c2ccc(O)c(O)c2)[C@H](O)[C@H](O)[C@H]1O` [Verbascoside], the normalised indicator fluorescence turned out to be 1.16.

As to `CC(=O)c1ccc(S(=O)(=O)NC(=O)NC2CCCCC2)cc1` [Acetohexamide], the normalised indicator fluorescence came out at 1.12.

For `CN(C)CCCN1c2ccccc2CCc2ccc(Cl)cc21` [Clomipramine hydrochloride], the normalised indicator fluorescence is 1.13.

Consider `CN(NC(=O)CC(=O)NN(C)C(=S)c1ccccc1)C(=S)c1ccccc1` [Elesclomol], for which the normalised indicator fluorescence was found to be 1.25.

Take `CC1(C)C=Cc2c(ccc3c2OC[C@@H](c2ccc(O)cc2O)C3)O1` [Glabridin]: the normalised indicator fluorescence stood at 1.2.

Take `Cn1cc(C2=C(c3cn(CCCSC(=N)N)c4ccccc34)C(=O)NC2=O)c2ccccc21` [Ro 31-8220 Mesylate]: the normalised indicator fluorescence stood at 1.01.

`COc1ccc([C@@H]2OC[C@H]3[C@@H]2CO[C@@H]3c2ccc(O[C@@H]3O[C@H](CO)[C@@H](O)[C@H](O)[C@H]3O)c(OC)c2)cc1OC` [Forsythin]: the normalised indicator fluorescence is 1.16.

As to `Cc1c(F)cc(C(=O)NC2CC2)cc1-c1ccc(C(=O)NCC(C)(C)C)cn1` [Losmapimod], the normalised indicator fluorescence turned out to be 1.04.

As to `N#CC(c1ccnc(OCc2ccc(CN3CCOCC3)cc2)n1)c1nc2ccccc2s1` (stereo not given), the normalised indicator fluorescence was found to be 0.556.

As to `CO[C@@H]1[C@H](N(C)C(=O)c2ccccc2)C[C@H]2O[C@]1(C)n1c3ccccc3c3c4c(c5c6ccccc6n2c5c31)C(=O)NC4` [Midostaurin], the normalised indicator fluorescence was determined as 1.35.

As to `Cc1cc(NC(=O)c2cccc(NC(=O)/C=C/CN(C)C)c2)ccc1Nc1nccc(-c2cccnc2)n1`, the normalised indicator fluorescence was found to be 1.14.

With `O=C(NC(Cc1cc(=O)[nH]c2ccccc12)C(=O)O)c1ccc(Cl)cc1` (stereo not given) [Rebamipide], the normalised indicator fluorescence turned out to be 1.07.

As for `CC1(C)OC(=O)C=C[C@]2(C)[C@H]3CC[C@@]4(C)[C@H](c5ccoc5)OC(=O)[C@H]5O[C@]54[C@]3(C)C(=O)C[C@@H]12` [Obacunone], the normalised indicator fluorescence turned out to be 0.991.

As for `O=c1cc(-c2ccc(O)cc2)oc2cc(O)cc(O)c12` [Apigenin], the normalised indicator fluorescence came out at 1.27.

`C[C@H]1[C@H](C)CC[C@]2(C(=O)O)CC[C@]3(C)C(=CC[C@@H]4[C@@]5(C)C[C@@H](O)[C@H](O)[C@@](C)(CO)[C@@H]5CC[C@]43C)[C@H]12` [Asiatic acid]: the normalised indicator fluorescence was 0.985.

For the compound `N=C(NCCCCCCNC(=N)NC(=N)Nc1ccc(Cl)cc1)NC(=N)Nc1ccc(Cl)cc1` [Chlorhexidine], the normalised indicator fluorescence came out at 1.16.

Turning to `N=C(NCCCCCCNC(=N)NC(=N)Nc1ccc(Cl)cc1)NC(=N)Nc1ccc(Cl)cc1` [Chlorhexidine hydrochloride], the normalised indicator fluorescence came to 1.01.

With `COC1=CC(=O)c2ccccc2C1=O` [2-Methoxynaphthoquinone], the normalised indicator fluorescence is 1.12.

For `O=C1C[C@@H](c2ccc(O)cc2)Oc2cc(O)cc(O)c21` [Naringenin], the normalised indicator fluorescence was 1.12.

In the case of `CC(=O)Oc1c(C)c(C)c2c(c1C)CCC(C)(CCC[C@H](C)CCC[C@H](C)CCCC(C)C)O2` (stereo not given in full) [Vitamin E Acetate], the normalised indicator fluorescence turned out to be 1.21.

`CC(C)(O)[C@@H]1CC[C@](C)([C@H]2[C@@H](O)C[C@@]3(C)[C@@H]4C[C@H](O)[C@H]5C(C)(C)[C@@H](O[C@@H]6OC[C@@H](O)[C@H](O)[C@H]6O[C@@H]6O[C@H](CO)[C@@H](O)[C@H](O)[C@H]6O)CC[C@@]56C[C@@]46CC[C@]23C)O1` [Astragaloside III]: the normalised indicator fluorescence came out at 0.988.

On to `CC(C)c1cc(-c2n[nH]c(=O)n2-c2ccc3c(ccn3C)c2)c(O)cc1O` [Ganetespib], for which the normalised indicator fluorescence came to 1.28.

For the compound `Cc1c(C)c2c(c(C)c1O)CC[C@@](C)(CCC[C@H](C)CCC[C@H](C)CCCC(C)C)O2` [Vitamin E], the normalised indicator fluorescence came out at 1.16.

On to `CN(C)C[C@@H]1CCn2cc(c3ccccc32)C2=C(C(=O)NC2=O)c2cn(c3ccccc23)CCO1` [Ruboxistaurin hydrochloride], for which the normalised indicator fluorescence is 0.961.

Consider `O=C(O)CCc1ccc(O)cc1O` [Hydroumbellic acid], for which the normalised indicator fluorescence worked out at 1.15.

As for `CC1(C)CC(=O)c2c(C(F)(F)F)nn(-c3ccc(C(N)=O)c(N[C@H]4CC[C@H](O)CC4)c3)c2C1`, the normalised indicator fluorescence turned out to be 1.08.

In the case of `O=c1c(O)c(-c2cc(O)c(O)c(O)c2)oc2cc(O)cc(O)c12` [Myricetin], the normalised indicator fluorescence is 0.0645.

On to `CC(C)N(CCCCOCC(=O)NS(C)(=O)=O)c1cnc(-c2ccccc2)c(-c2ccccc2)n1` [Selexipag], for which the normalised indicator fluorescence came to 1.13.

In the case of `O=[N+]([O-])c1ccc(-c2nc(-c3ccc(F)cc3)c(-c3ccncc3)[nH]2)cc1`, the normalised indicator fluorescence amounted to 0.939.

`NNC(=O)c1ccncc1` [Isoniazid]: the normalised indicator fluorescence was 1.13.
